Only some compounds are listed: those with a hit (about 4.1% of all), similar ones and a draw of the others.
Mdm2-MdmX inh = inhibitors of human Mdm2-MdmX association, primary screen, cell-based, luminescence, split luciferase, SaOS-2, uHTS | SaOS-2 split-luciferase Mdm2/MdmX complementation | 3% of 330,000 active | Protein Mdm4 (Homo sapiens) + E3 ubiquitin-protein ligase Mdm2 (Homo sapiens), … | inhibition, % at 8 µM;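 active = inhibition of at least 50% at 8 µM in the primary screen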
Target sequence (O15151 whole entry, looked up): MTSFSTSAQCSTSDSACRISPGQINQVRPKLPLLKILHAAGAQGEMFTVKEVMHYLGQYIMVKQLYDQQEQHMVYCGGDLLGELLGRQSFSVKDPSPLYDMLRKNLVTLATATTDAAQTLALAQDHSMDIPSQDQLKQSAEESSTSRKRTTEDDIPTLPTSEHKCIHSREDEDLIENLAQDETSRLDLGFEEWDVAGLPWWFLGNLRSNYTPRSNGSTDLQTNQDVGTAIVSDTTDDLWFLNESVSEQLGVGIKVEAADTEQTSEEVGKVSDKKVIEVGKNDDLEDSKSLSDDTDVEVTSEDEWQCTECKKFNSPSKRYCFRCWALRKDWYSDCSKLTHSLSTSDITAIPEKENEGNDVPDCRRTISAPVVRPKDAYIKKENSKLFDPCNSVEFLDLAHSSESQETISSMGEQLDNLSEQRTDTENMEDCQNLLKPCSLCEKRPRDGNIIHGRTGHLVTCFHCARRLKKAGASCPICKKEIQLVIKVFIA
Target sequence (Q00987 whole entry, looked up): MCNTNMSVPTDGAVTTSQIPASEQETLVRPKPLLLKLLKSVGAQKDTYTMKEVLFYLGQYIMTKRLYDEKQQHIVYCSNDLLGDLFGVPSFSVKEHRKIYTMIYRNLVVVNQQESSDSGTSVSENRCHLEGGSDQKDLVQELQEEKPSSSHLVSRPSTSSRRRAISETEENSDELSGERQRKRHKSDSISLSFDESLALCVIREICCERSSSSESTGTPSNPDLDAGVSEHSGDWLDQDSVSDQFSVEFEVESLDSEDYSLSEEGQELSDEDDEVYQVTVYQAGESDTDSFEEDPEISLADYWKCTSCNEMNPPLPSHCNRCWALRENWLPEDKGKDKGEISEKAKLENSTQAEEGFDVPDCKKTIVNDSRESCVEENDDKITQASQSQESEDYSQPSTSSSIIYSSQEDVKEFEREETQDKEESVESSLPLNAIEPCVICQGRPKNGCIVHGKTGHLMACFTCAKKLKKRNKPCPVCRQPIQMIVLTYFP
A1 inh = caspase 3/7 activation in MEF A1-2A-BIM cells, primary screen, A1 inhibitor project, cell-based, luminescence, HTS. caspase activation, % (test concentration not listed). Caspase-Glo 3/7 luminescence, 3 h; percent of clofoctol response, vehicle zero. 0.066% of 330,000 active;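 active = over half of replicate activation scores above 10%, or exactly half above 10 with the replicate mean above 10; inconclusive = replicate mean below 10 yet half the replicates above 10; inactive = over half of replicates below 10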
Beta cell apopt = inhibitors of cytokine-induced beta cell apoptosis, primary screen, luminescence | AID 435005, 2010 | 0.8% of 300,000 active | INS-1E cytokine-induced death, ATP luminescence, 48 h; percent of positive-control rescue, neutral wells zero | protection from apoptosis, % (no concentration beside the values);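 active = Every replicate reaches about 75%, or at least half do and their mean reaches it too, limit read from the data; inconclusive = At least half of replicates reach the limit but their mean does not; inactive = Under half of replicates reach the limit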;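 note: 0% = cytokine-treated negative control wells and 100% = positive control rescue; higher means more ATP so stronger rescue from cytokine killing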
aSyn 5UTR inh = MLPCN primary screen, SNCA 5' untranslated region. alpha-synuclein 5'UTR reporter, inhibitor activity. inhibition, % (tested at 7.5 µM). 0.82% of 300,000 active. AID 1813, 2009; in the data active = inhibition above about 60%; inconclusive = no clear call, values can overlap the other calls;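 note: H4 neuroglioblastoma cells stably carrying SNCA 5'UTR luciferase fusion; 0% = DMSO wells and 100% = positive control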
CSC inhib = cancer stem cell viability inhibitors, primary screen, luminescence; cancer stem cell-like cells viability; inhibition, % at 7.5 µM; 1.1% of 300,000 active; AID 2717, 2010; in the data active = inhibition above about 75%; inconclusive = no clear call, values can overlap the other calls; tested in HMLE shEcad cells
Mdm2-MdmX conf = Mdm2-MdmX complex disruptors, retested hits, confirmation, luminescence, single concentration; shares compounds with Mdm2-MdmX inh; Mdm2-MdmX binding, luminescent assay; inhibition, % at 8 µM; 55% of 10,000 active; AID 489028, 2010; in the data active = inhibition above about 40%
Full FLuc ctr = full-length luciferase signal inhibition, confirmation, counter-screen for Mdm2/MdmX interaction inhibitor project, cell-based, single concentration, SaOS-2; shares compounds with Mdm2-MdmX inh; SaOS-2 full-length luciferase counterscreen, luminescence; inhibition, % at 8 µM; 77% of 6,200 active; AID 504607, 2011;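 active = mean inhibition at 8 µM reaching about 37%, which flags the compound as non-specific, limit read from the data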;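 note: p53-null SaOS-2 cells with luciferase driven by a doxycycline-inducible promoter; compound on cells about two nights before reading with doxycycline added after day one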
* = called active by the depositor; ? = inconclusive; / = not tested or not shown.

SMILES	Mdm2-MdmX inh	A1 inh	Beta cell apopt	aSyn 5UTR inh	CSC inhib	Mdm2-MdmX conf	Full FLuc ctr
Cc1cc(OCC(=O)N2CCN(c3ccccc3)CC2)c2c(C)cc(=O)oc2c1	76*	-1	4	-14	5	7	/
COc1ccc2ccccc2c1-c1sc(Nc2ccccc2)n[n+]1-c1ccc(F)cc1	76*	1	38	3	52	27	/
C=CCNC(=O)c1cc(-c2ccncc2)nc2c(C)cc(C)cc12	9	0	0	-10	-5	/	/
Cc1ccc(S(=O)(=O)NCc2ccc(C(=O)NCCCN3CCC(Cc4ccccc4)CC3)cc2)cc1	75*	0	27	-9	8	42*	43*
CCOC(=O)/C=c1\s/c(=C\c2ccc3cc(OC)ccc3c2)c(=O)n1CC(=O)NCC1CCCO1 (stereo not drawn)	74*	3	0	-36	21	-4	/
Cc1ccc(S(=O)(=O)Nc2ccc(NC(=O)Nc3cccc(C(F)(F)F)c3)cc2)cc1	85*	1	96*	-10	96*	46*	77*
COc1ccc(N2CCN(CCNC(=O)c3ccc4nc5ccccc5c(=O)n4c3)CC2)cc1	-16	/	/	-3	/	/	/
COc1cc(C(=O)NCC2CCCN2S(=O)(=O)c2cccs2)cc(OC)c1OC (stereo not drawn)	11	1	/	5	1	/	/
COc1ccc(C(=O)OCC(=O)Nc2sccc2C(N)=O)cc1[N+](=O)[O-]	22	1	-1	/	/	/	/
O=C(OCN1C(=O)C(=O)c2ccccc21)c1ccc(Cl)cc1	7	1	-5	3	-4	/	/
Cc1ccc2nc3sc(C(=O)N4CCOCC4)c(N)c3cc2c1	59*	-1	-6	100*	-10	61*	103*
COc1ccccc1OCCNc1ccc(S(=O)(=O)N2CCCC2)cn1	29	/	/	/	/	/	/
Cn1c(=O)[nH]c(=O)c2c1nc(CN1CCN(c3cccc(Cl)c3)CC1)n2CCCc1ccccc1	9	0	3	25	4	/	/
CC(=O)c1cccc(CN2CCC(n3nccc3NC(=O)c3ccc4c(c3)OCO4)CC2)c1	13	0	-3	5	-4	/	/
O=C(CCl)N(c1ccc(Cl)cc1)c1c[nH]c2ccccc12	69*	1	-5	48	88*	100*	52*
CCc1ccn2cc(-c3cc(-c4ccccc4)no3)nc2c1	66*	-8	13	94*	29	67*	95*
CCOC(=O)c1ccc(NC(=S)NCCc2ccc(F)cc2)cc1	-4	0	-3	-24	17	/	/
CCc1ccc(-c2cc(C)no2)cc1S(=O)(=O)N1CCC(C)CC1	24	1	0	19	-15	/	/
N#Cc1c(NCCN)nc(-c2ccccc2)c2c1CCCC2	58*	0	5	18	10	20	/
CCOC(=O)c1ccc(NC(=S)N(CCN(C)C)Cc2cccs2)cc1	76*	1	-8	?	27	46*	61*
CCSc1nc(-c2ccccc2)nc(C(Cl)Cl)n1	98*	1	94*	123*	100*	100*	4
Cc1nc(SCC(=O)Nc2nccs2)c(C#N)c(C)c1C	68*	-1	2	/	/	51*	110*
COc1ccc(-n2c(C)cc(C(=O)CCl)c2C)cc1	100*	3	38	65*	95*	61*	49*
CCc1ccc(-c2cc(C)no2)cc1S(=O)(=O)N1CCN(c2cc(C)ccc2C)CC1	22	-1	7	-6	23	/	/
Cc1ccc(-c2nc(COC(=O)C3=NN(c4ccccc4)C(=O)CC3)cs2)cc1	-17	-2	-7	/	-12	/	/
SMILES	Mdm2-MdmX inh	A1 inh	Beta cell apopt	aSyn 5UTR inh	CSC inhib	Mdm2-MdmX conf	Full FLuc ctr
Cc1cc(NC(=O)c2cc(-c3ccccn3)nc3c(Cl)cccc23)no1	23	0	1	16	6	/	/
CCN(CC)C(=O)N1c2ccccc2C=Cc2ccccc21	85*	0	-8	-101	43	80*	34
Cc1cc(C)c(C)c(S(=O)(=O)N2CCC(C(=O)Nc3ccc(S(=O)(=O)N4CCOCC4)cc3)CC2)c1C	46	0	35	9	/	/	/
Cc1c(C(=O)OCC(C)C)[nH]c2c1C(=O)CC(c1ccco1)C2 (stereo not drawn)	75*	0	28	70*	/	54*	77*
O=C1c2ccccc2/C(=C\c2ccc3[nH]ccc3c2)N1c1ccccc1	12	0	-5	/	/	/	/
CCc1ccc2[nH]c3nc(SCc4nnc(-c5ccccc5)o4)nnc3c2c1	56*	1	10	-7	4	-6	/
CCN1CCN(c2ccc(S(=O)(=O)N3CCCCC3)cc2NC(=O)/C=C/c2ccc([N+](=O)[O-])cc2)CC1	99*	0	4	6	-2	92*	48*
CCc1c(C)sc(NC(=O)C2CC2c2ccccc2)c1C(N)=O (stereo not drawn)	57*	1	1	10	27	73*	55*
CCOc1ccc(NC(=O)CN(C)C(=O)CCCOc2ccc(Cl)c(C)c2)cc1OCC	7	-2	-5	-6	/	/	/
O=C(Nc1ccc(S(=O)(=O)Nc2nccs2)cc1)c1cccc(N2C(=O)c3ccccc3C2=O)c1	9	1	-6	6	1	/	/
CCOc1ccccc1C(=O)N/N=C/c1coc2ccc(Cl)cc2c1=O	82*	0	1	/	-5	85*	22
COc1ccc(C2NCCc3c2[nH]c2ccccc32)cc1COc1ccc(F)cc1 (stereo not drawn)	69*	1	104*	-2	?	37	/
COc1cccc(/C=C2\SC(=S)N(CCC(=O)N3CCCCC3)C2=O)c1	86*	-1	-83	-51	57	53*	71*
Nc1ccccc1NC(=O)c1ccccc1	10	-1	7	-154	23	/	/
Cc1cccc(NC(=O)CSc2nnc(CNC(=O)c3ccco3)n2C)c1C	-13	1	/	-7	-10	/	/
Nc1c(C(=O)c2ccccc2O)cnn1-c1ccc(S(=O)(=O)N2CCOCC2)cc1[N+](=O)[O-]	70*	1	-1	2	-8	15	/
COc1ccc(C(=O)NC(C)c2ccc(-n3ccnc3)cc2)cc1S(=O)(=O)N1CCOCC1 (stereo not drawn)	14	/	/	/	/	/	/
COc1ccc(OC)c2sc(N(CCCN(C)C)C(=O)CCS(=O)(=O)c3ccccc3)nc12	82*	?	/	-3	57	77*	21

From PubChem BioAssay
